From PubChem BioAssay (NCATS)
Records with an inconclusive call do not appear. Calls of active or inactive are those of the source. Calls come from the whole dose curve; as a rule, active = well fitted curve in the direction sought with a large enough effect; inconclusive = small, poorly fitted or top-dose-only effect, or another doubt; inactive = no such curve, though single readings can be large; an effect the other way counts as inactive or inconclusive.

Columns and labels:
MCC-13 = experiment: qHTS assay to identify novel small-molecules to repurpose for Merkel cell carcinoma treatment (AID 1296009); conditions: MCC and control cell lines, CellTiter-Glo viability, 72 h; series mostly up to 46 µM; note: nearly all actives have a fitted effect of over 60% in size
Procedure, shortened: (§1)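 qHTS format: cells treated with library compounds in DMSO across 8 (NPC) or 11 (MIPE) concentrations. Readout after 72 hr at 37 degree celsius was CellTiter-Glo luminescence.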

MCC-26 = experiment: as above; conditions: MCC and control cell lines, CellTiter-Glo viability, 72 h; series mostly up to 46 µM
Procedure, shortened: as §1

MKL-1 = experiment: as above; conditions: MCC and control cell lines, CellTiter-Glo viability, 72 h; series mostly up to 46 µM
Procedure, shortened: as §1

MKL-2 = experiment: as above; conditions: MCC and control cell lines, CellTiter-Glo viability, 72 h; series mostly up to 46 µM
Procedure, shortened: as §1

NIH3T3 = experiment: as above; conditions: MCC and control cell lines, CellTiter-Glo viability, 72 h; at 44.8 µM (top of the series) unless noted
Procedure, shortened: as §1

UISO = experiment: as above; conditions: MCC and control cell lines, CellTiter-Glo viability, 72 h; series mostly up to 46 µM
Procedure, shortened: as §1

WaGa = experiment: as above; conditions: MCC and control cell lines, CellTiter-Glo viability, 72 h; series mostly up to 46 µM
Procedure, shortened: as §1

C33A = experiment: Primary qHTS to identify gynecologic anti-cancer compounds using libraries of approved drugs and bioactive compounds (AID 1345084); conditions: Gynecologic cancer cell panel viability, ATPlite luminescence, 48 h; series mostly up to 57.5 µM; note: nearly all actives have a fitted effect of over 55% in size
Procedure, shortened: (§2)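 Cells, 1,000 per well, plated 16 h, then exposed 48 h at 37 C to compounds. Viability by ATPlite luminescence after 15 min at room temperature.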

CAOV3 = experiment: as above; conditions: Gynecologic cancer cell panel viability, ATPlite luminescence, 48 h; series mostly up to 57.5 µM
Procedure, shortened: as §2

CASKI = experiment: as above; conditions: Gynecologic cancer cell panel viability, ATPlite luminescence, 48 h; series mostly up to 57.5 µM
Procedure, shortened: as §2

HeLa = experiment: as above; conditions: Gynecologic cancer cell panel viability, ATPlite luminescence, 48 h; series mostly up to 57.5 µM
Procedure, shortened: as §2

Hek293T = experiment: as above; conditions: Gynecologic cancer cell panel viability, ATPlite luminescence, 48 h, control line for the selectivity index; series mostly up to 57.5 µM
Procedure, shortened: as §2

JEG-3 = experiment: as above; conditions: Gynecologic cancer cell panel viability, ATPlite luminescence, 48 h; series mostly up to 57.5 µM
Procedure, shortened: as §2

OV90 = experiment: as above; conditions: Gynecologic cancer cell panel viability, ATPlite luminescence, 48 h; series mostly up to 57.5 µM
Procedure, shortened: as §2

PA-1 = experiment: as above; conditions: Gynecologic cancer cell panel viability, ATPlite luminescence, 48 h; series mostly up to 57.5 µM
Procedure, shortened: as §2

SKOV3 = experiment: as above; conditions: Gynecologic cancer cell panel viability, ATPlite luminescence, 48 h; series mostly up to 57.5 µM
Procedure, shortened: as §2

Tov-21-G = experiment: as above; conditions: Gynecologic cancer cell panel viability, ATPlite luminescence, 48 h; series mostly up to 57.5 µM
Procedure, shortened: as §2

Tov112D = experiment: as above; conditions: Gynecologic cancer cell panel viability, ATPlite luminescence, 48 h; series mostly up to 57.5 µM
Procedure, shortened: as §2

[1] = Drug repurposing screens with cells derived from glioblastoma tumor samples (AID 1345199); conditions: GBM patient neurospheres viability, ATP luminescence, 48 h; note: nearly all actives have a fitted effect of over 40% in size
Procedure, shortened: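 Four patient lines of CD133+ GBM neurospheres were screened at several concentrations; hits were retested in those lines plus three slower-growing GBM lines, using 48-hour treatment and ATP-based viability.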

Es-2 = experiment: Primary qHTS to identify gynecologic anti-cancer compounds using libraries of approved drugs and bioactive compounds (AID 1345084); conditions: Gynecologic cancer cell panel viability, ATPlite luminescence, 48 h; series mostly up to 57.5 µM; note: nearly all actives have a fitted effect of over 55% in size
Procedure, shortened: as §2

[2] = at 45.9 µM (top of the series), tumour line B
[3] = at 45.9 µM (top of the series), tumour line D
[4] = at 46 µM (top of the series), tumour line A
[5] = at 46.1 µM (top of the series), tumour line C
% is set by controls: 0 for no effect and ±100 for the full control effect.

CC(=O)Oc1cc(C(C)C)c(OCCN(C)C)cc1C
inactive: Potency (MCC-13) | Potency (MCC-26) | Potency (MKL-1) | Potency (MKL-2) | outcome (NIH3T3) | Potency (UISO) | Potency (WaGa) | Potency (C33A) | Potency (CAOV3) | Potency (CASKI) | Potency (HeLa) | Potency (Hek293T) | Potency (JEG-3) | Potency (OV90) | Potency (PA-1) | Potency (SKOV3) | Potency (Tov-21-G) | Potency (Tov112D) | activity, negative = cell killing ([1]; at 20 µM (top of the series), tumour line C) -2.72% | activity, negative = cell killing ([1]; at 21.2 µM (top of the series), tumour line B) -4.22% | activity, negative = cell killing ([1]; at 21.2 µM (top of the series), tumour line D) -2.65% | activity, negative = cell killing ([1]; at 21.3 µM (top of the series), tumour line A) -22.5%

CN1C(=O)CC[C@H]1c1cccnc1
inactive: Potency (MCC-13) | Potency (MCC-26) | Potency (MKL-1) | Potency (MKL-2) | Potency (UISO) | Potency (WaGa) | Potency (C33A) | Potency (CAOV3) | Potency (CASKI) | Potency (Es-2) | Potency (HeLa) | Potency (Hek293T) | Potency (JEG-3) | Potency (OV90) | Potency (PA-1) | Potency (SKOV3) | Potency (Tov-21-G) | Potency (Tov112D) | activity, negative = cell killing [1, 2] -1.32% | activity, negative = cell killing [1, 3] -18.5% | activity, negative = cell killing [1, 4] -11.4% | activity, negative = cell killing [1, 5] -34.2%

NCCCNCCSP(=O)(O)O
inactive: activity change, negative = cytotoxicity (MCC-13) 18.6% [at 9.22 µM] | activity change, negative = cytotoxicity (MCC-26) 11.5% [at 9.22 µM] | activity change, negative = cytotoxicity (MKL-1) 15.3% [at 9.22 µM] | activity change, negative = cytotoxicity (MKL-2) 7.98% [at 9.22 µM] | outcome (NIH3T3) inactive [at 9.27 µM] | activity change, negative = cytotoxicity (UISO) -0.378% [at 9.22 µM] | activity change, negative = cytotoxicity (WaGa) 14.2% [at 9.22 µM] | activity change, negative = cytotoxicity (C33A) 4.43% [at 11.6 µM] | activity change, negative = cytotoxicity (CAOV3) 4.48% [at 11.6 µM] | activity change, negative = cytotoxicity (CASKI) 0.847% [at 11.6 µM] | activity change, negative = cytotoxicity (Es-2) 6.18% [at 11.6 µM] | activity change, negative = cytotoxicity (HeLa) 7.86% [at 11.6 µM] | activity change, negative = cytotoxicity (Hek293T) -0.973% [at 11.6 µM] | activity change, negative = cytotoxicity (JEG-3) -0.217% [at 11.6 µM] | activity change, negative = cytotoxicity (OV90) -0.281% [at 11.6 µM] | activity change, negative = cytotoxicity (PA-1) 1.25% [at 11.6 µM] | activity change, negative = cytotoxicity (SKOV3) 19.8% [at 11.6 µM] | activity change, negative = cytotoxicity (Tov-21-G) -2.2% [at 11.6 µM] | activity change, negative = cytotoxicity (Tov112D) 1.24% [at 11.6 µM] | activity, negative = cell killing [1, 2] -11.7% | activity, negative = cell killing [1, 3] -3.44% | activity, negative = cell killing [1, 4] -3.51% | activity, negative = cell killing [1, 5] 0.364%

CN=C(NC#N)NCCSCc1nc[nH]c1C
inactive: Potency (MCC-13) | Potency (MCC-26) | Potency (MKL-1) | Potency (MKL-2) | Potency (UISO) | Potency (WaGa) | Potency (C33A) | Potency (CAOV3) | Potency (CASKI) | Potency (Es-2) | Potency (HeLa) | Potency (Hek293T) | Potency (JEG-3) | Potency (OV90) | Potency (PA-1) | Potency (SKOV3) | Potency (Tov-21-G) | Potency (Tov112D) | activity, negative = cell killing [1, 2] -8.34% | activity, negative = cell killing [1, 3] -15.2% | activity, negative = cell killing [1, 4] -11.7% | activity, negative = cell killing [1, 5] -4.17%

NC(=O)N1c2ccccc2C=Cc2ccccc21
inactive: Potency (MCC-13) | Potency (MCC-26) | Potency (MKL-1) | Potency (MKL-2) | Potency (UISO) | Potency (WaGa) | Potency (C33A) | Potency (CAOV3) | Potency (CASKI) | Potency (Es-2) | Potency (HeLa) | Potency (Hek293T) | Potency (JEG-3) | Potency (OV90) | Potency (PA-1) | Potency (Tov-21-G) | Potency (Tov112D) | activity, negative = cell killing [1, 2] -0.221% | activity, negative = cell killing [1, 3] -27.4% | activity, negative = cell killing [1, 4] -32.7% | activity, negative = cell killing [1, 5] -16.6%

CC(=O)[C@@]1(O)CC[C@H]2[C@@H]3CCC4=CC(=O)CC[C@]4(C)[C@H]3CC[C@@]21C
inactive: Potency (MCC-13) | Potency (MCC-26) | Potency (MKL-1) | Potency (MKL-2) | Potency (UISO) | Potency (WaGa) | Potency (C33A) | Potency (CAOV3) | Potency (CASKI) | Potency (Es-2) | Potency (HeLa) | Potency (Hek293T) | Potency (JEG-3) | Potency (OV90) | Potency (PA-1) | Potency (SKOV3) | Potency (Tov-21-G) | Potency (Tov112D) | activity, negative = cell killing [1, 2] -19.9% | activity, negative = cell killing [1, 3] -29.7% | activity, negative = cell killing [1, 5] -20.5%

COc1cc(Cc2cnc(N)nc2N)cc(OC)c1OC
inactive: Potency (MCC-13) | Potency (MCC-26) | Potency (MKL-1) | Potency (MKL-2) | Potency (UISO) | Potency (WaGa) | Potency (C33A) | Potency (CAOV3) | Potency (CASKI) | Potency (Es-2) | Potency (HeLa) | Potency (Hek293T) | Potency (JEG-3) | Potency (OV90) | Potency (PA-1) | Potency (Tov-21-G) | Potency (Tov112D) | activity, negative = cell killing [1, 2] 10.7% | activity, negative = cell killing [1, 3] -9.7% | activity, negative = cell killing [1, 5] -10.9%

CCN(CC)CC(=O)Nc1c(C)cccc1C
inactive: Potency (MCC-13) | Potency (MCC-26) | Potency (MKL-1) | Potency (MKL-2) | outcome (NIH3T3) | Potency (UISO) | Potency (WaGa) | Potency (C33A) | Potency (CAOV3) | Potency (CASKI) | Potency (Es-2) | Potency (HeLa) | Potency (Hek293T) | Potency (JEG-3) | Potency (OV90) | Potency (PA-1) | Potency (SKOV3) | Potency (Tov-21-G) | Potency (Tov112D) | activity, negative = cell killing [1, 2] -12.8% | activity, negative = cell killing [1, 4] 16.4% | activity, negative = cell killing [1, 5] -29.2%

c1cnc(N2CCN(Cc3ccc4c(c3)OCO4)CC2)nc1
inactive: Potency (MCC-13) | Potency (MCC-26) | Potency (MKL-1) | Potency (MKL-2) | Potency (UISO) | Potency (WaGa) | Potency (C33A) | Potency (CAOV3) | Potency (CASKI) | Potency (Es-2) | Potency (HeLa) | Potency (Hek293T) | Potency (JEG-3) | Potency (OV90) | Potency (PA-1) | Potency (SKOV3) | Potency (Tov-21-G) | Potency (Tov112D) | activity, negative = cell killing [1, 2] -3.93% | activity, negative = cell killing [1, 3] -6.17% | activity, negative = cell killing [1, 5] -21.6%

C[C@]12CCC(=O)C=C1CC[C@@H]1[C@@H]2CC[C@@]2(C)[C@H]1CC[C@]2(O)C(=O)CO
inactive: Potency (MCC-13) | Potency (MCC-26) | Potency (MKL-1) | Potency (MKL-2) | Potency (UISO) | Potency (WaGa) | Potency (C33A) | Potency (CAOV3) | Potency (CASKI) | Potency (Es-2) | Potency (HeLa) | Potency (Hek293T) | Potency (JEG-3) | Potency (OV90) | Potency (PA-1) | Potency (SKOV3) | Potency (Tov-21-G) | Potency (Tov112D) | activity, negative = cell killing [1, 2] -14.7% | activity, negative = cell killing [1, 3] 0.984% | activity, negative = cell killing [1, 5] -72.8%
